Tested on: tubulin (bovine brain)
Experiment: tubulin polymerization end-point dOD, fold change relative to DMSO vehicle; higher = more polymerization (stabilization)
Conditions: 50 µM; 60 min; 37 °C
Summary of the method: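 Plates were warmed to 37°C in a Tecan reader and read at 340 nm every minute for 1 hour. Beforehand, bovine brain tubulin (4 mg/ml in G-PEM buffer containing PIPES pH 6.9, MgCl2, EGTA and GTP) from the Cytoskeleton HTS-Tubulin polymerization kit was assembled on ice with compound at a final 50 μM in 0.5% DMSO in 384-well plates. Each value is the end-point change in optical density, expressed as percent fold change relative to DMSO vehicle, with runs scaled using the means and standard deviations of DMSO and reference-control wells.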

SMILES | tubulin polymerization end-point dOD [%]
O=C(Nc1ncc(Cc2ccccc2Br)s1)c1cnccn1 | 6.47
Oc1ccccc1-c1nc2ccc(Cl)cn2c1NCc1ccc2c(c1)OCO2 | 7.3
CCc1ccc2nc(SCC(=O)Nc3ccccc3OC)c(C#N)cc2c1 | -25
O=C(Nc1nc2ccccc2[nH]1)c1cccc2ccccc12 | -76.4
Cc1ccccc1NC(=O)CSc1nc2cc3c(cc2cc1C)CCC3 | 69.3
COc1ccccc1-n1c(SCC(=O)Nc2nc(C)cs2)nnc1-c1cccnc1 | -51
CCc1ccccc1NC(=O)CSc1nc2cc3c(cc2cc1CC)OCO3 | -65
COc1ccc(CNc2c(-c3ccc(O)cc3O)nc3cnccn23)cc1 | 30.8
CC(=O)c1c(C)oc2c1cc(NS(=O)(=O)c1ccc(C)cc1)c1ccccc12 | -58.9
COc1cc(C(=O)Nc2ccc3c(c2)CCN3C(C)=O)cc2c1OCCO2 | -17
N#Cc1ccc(Cc2cnc(NC(=O)c3ccc4ncsc4c3)s2)cc1 | -40.1
CN(C)c1ccc(/C=N/NC(=O)c2cccc(F)c2)cc1 | 27.6
COc1ccc(Cl)cc1NC(=O)CSc1nnc(-c2ccncc2)n1-c1ccccc1 | -50.9
CCOc1ccc(S(=O)(=O)Nc2cc(Br)c3oc(C)c(C(C)=O)c3c2)cc1 | -25.4
Cc1cccc2cc(C#N)c(SCC(=O)c3ccc(F)cc3)nc12 | -11.1
CCOC(=O)Nc1nc2ccccc2[nH]1 | 0.459
COc1ccc(OCc2nnc(SCC(N)=O)n2-c2cc(C)ccc2C)cc1 | -39.4
COC(=O)Nc1nc2cc(C(=O)c3ccccc3)ccc2[nH]1 [Mebendazole] | 6.22
Cc1cccc(Cc2cnc(NC(=O)c3sc4ccccc4c3Cl)s2)c1 | 81.7
CCc1ccccc1NC(=S)N(CCCO)Cc1cc2cc(C)cc(C)c2[nH]c1=O | -51.6
CSc1ncc(C(=O)Nc2ccc(Oc3ccc4c(c3)OCO4)cc2)cn1 | -8.44
CC1Cc2ccccc2N1C(=O)CSc1nnc(-c2cc3ccccc3cc2O)n1C (centres undefined) | -10.6
CCc1cc2cc3c(cc2nc1SCC(=O)Nc1ccccc1Cl)OCCO3 | 11.4
CCc1noc(CSc2ncnc3scc(-c4ccc(C)cc4)c23)n1 | 30.2
CC(=O)Nc1ccc(Nc2nc(-c3c(C)nc4ccccn34)cs2)cc1 | 30.8
COc1cc(C2NC(=O)c3ccccc3N2)cc2c1OCO2 (centres undefined) | -31.5
Cc1cccc2cc3c(N)c(C(=O)N4CCCc5ccccc54)sc3nc12 | -46.4
CCS(=O)(=O)N1CCc2cc(C(=O)Cn3cnc4sc(C)c(-c5ccccc5)c4c3=O)ccc21 | 38.3
COc1cc2c(cc1OC)C(c1cccs1)N(C(=O)Nc1ccc(Cl)cc1)CC2 (centres undefined) | 70.5
